“And” between values parts separate entries of the source, which are not always exact repeats. Equal values may be shown once. Inconclusive results are not listed. Values without a mark were called inactive. The source made the active and inactive calls. Calls follow the shape of the full dose curve.
assay: Nuclear factor erythroid 2-related factor 2/antioxidant responsive element (Nrf2/ARE) small molecule agonists: luciferase reporter gene qHTS assay in human keratinocytes (AID 1919969); conditions: KeratinoSens HaCaT ARE-luciferase, luminescence, 24 h; series mostly up to 92.4 µM; activity, positive = activation: at the top concentration; also: nearly all actives have a fitted effect of over 35% in size
Source text: National Center for Advancing Translational Sciences [NCATS]
Division of Preclinical Innovation [DPI]
U.S. Environmental Protection Agency [EPA]
National Institutes of Environmental Health Sciences [NIEHS]
National Toxicology Program [NTP]
U.S. Food and Drug Administration [FDA]
Oxidative stress has been implicated in the pathogenesis of a variety of diseases ranging from cancer to neurodegeneration. The antioxidant response element (ARE) signaling pathway plays an important role in the amelioration of oxidative stress. The KeratinoSens (Givaudan, Switzerland) is an in vitro test method which quantifies luciferase induction as a measure of activation of Keap1-Nrf2-antioxidationt/electrophile response element (ARE) dependant pathway in HaCaT human keratinocytes stably transfected with a selectable plasmid. The KeratinoSens assay is a cell-based assay with a reporter cell line to detect potential skin sensitizers by their ability to induce the Nrf2/ARE-response. The activation of the report gene under culture conditions can be detected by ONE-Glo Luciferase Assay System (Promega, Madison, WI). This cell line has been used to screen the Tox21 10K compound library to identify agonists that induce oxidative stress. The cytotoxicity of the Tox21 compound library against the KS-ARE cell line was tested in parallel by measuring the cell viability using CellTiter- Fluor assay system (Promega, Madison, WI) in the same wells.
HaCaT derived cell line KeratinoSens were dispensed at 1,500 cells/5uL/well in 1536-well white wall/solid bottom plates using a Multidrop Combi (ThermoFisher Scientific, Waltham, MA) dispenser. After the assay plates were incubated at 37 C/5% CO2 for 5 h, 23 nL of compounds dissolved in DMSO, positive controls or DMSO only was transferred to the assay plate by a pintool workstation (Kalypsys, San Diego, CA). The plates were incubated at 37 C/5% CO2 for 23 h, followed by addition of 1uL/well of CellTiter-Fluor reagent into the assay plates using a Flying Reagent Dispenser (Aurora Discovery, San Diego, CA) for cell viability readout that measures cytotoxicity. After 1 h incubation at 37 C/5% CO2 the fluorescence intensity was measured using a ViewLux (PerkinElmer, Shelton, CT) plate reader. Then 4uL/well of One-Glo were added using a Flying Reagent Dispenser. After the plates were incubated at room temperature for 30 min, the luminescence intensity in the assay plates was measured using ViewLux plate reader.
% is scaled to controls: 0 for no effect and ±100 for the full control effect; potency is read from the fitted curve at half-maximal effect.

| SMILES | activity, positive = activation | Potency |
| --- | --- | --- |
| CC(Cc1ccccc1)NCc1ccccc1Cl (stereo not given) | 25.1% [at 42.5 µM] | – |
| COc1cc(C=O)cc2c1[C@H](COC(N)=O)[C@]1(OC(C)=O)ON2C[C@H]2[C@@H]1N2C(C)=O | -50% | – |
| C[C@H]1CNCCc2ccc(Cl)cc21 | 0.422% [at 42.5 µM] | – |
| CC[C@H]1C[C@H]2[C@@H]3CCC4=CC(=O)CC[C@@H]4[C@H]3CC[C@]2(C)[C@H]1O | – | 11.9 µM (active) |
| CCCN1CCC[C@@H]2Cc3nc(N)ncc3C[C@H]21 | 5% [at 42.5 µM] | – |
| C[C@]12C/C(=C/O)C(=O)C[C@@H]1CC[C@@H]1[C@@H]2CC[C@@]2(C)[C@H]1CC[C@]2(C)O | – | 27.6 µM (active) and 6.68 µM (active) |
| C=COC(C)=O | 0.283% | – |
| O=C1NC(=O)C(=O)C(=O)N1 | -15% | – |
| CC(C)(C)C(O)/C(=C\c1ccc(Cl)cc1Cl)n1cncn1 (stereo not given) | -9.9% | – |
| CCC[CH2][Sn]([CH2]CCC)([CH2]CCC)[CH2]CCC | – | 15.4 µM (active) |
| c1cc[n+]2c(c1)-c1cccc[n+]1CC2 | 22% [at 42.5 µM] | – |
| Cc1nnc2n1-c1sc(CCc3ccc(CC(C)C)cc3)cc1C(c1ccccc1Cl)=NC2C (stereo not given) | -48.6% [at 42.5 µM] | – |
| CCC[CH2][Sn]([CH2]CCC)([CH2]CCC)[O]C(=O)c1ccccc1 | – | 0.969 µM (active) |
| OCCBr | 1.54% | – |
| Nc1nc(N)c(N)c(N)n1 | 23.7% | – |
| CNC(=O)O/N=C(\C)SC | -8.03% | – |
| O=C(N[C@H]1CN2CCC1CC2)c1cc2ccoc2cn1 | -15.3% | – |
| CCOP(=S)(OCC)SCS(=O)(=O)CC | 0.175% | – |
| CC(C)=CCOc1c2occc2cc2ccc(=O)oc12 | -9.25% [at 42.5 µM] | – |
| BrCC1CO1 (stereo not given) | 2.81% | – |

| SMILES | activity, positive = activation | Potency |
| --- | --- | --- |
| CCC[CH2][Sn]([CH2]CCC)([O]C(C)=O)[O]C(C)=O | – | 0.0978 µM (active) |
| CCCCCl | -11.4% | – |
| CC1=C2C[C@H]3[C@@H](CC=C4C[C@@H](O)CC[C@@]43C)[C@@H]2CC[C@]12O[C@@H]1C[C@H](C)CN[C@H]1[C@H]2C | -15.9% [at 42.5 µM] | – |
| CCC(COC(=O)c1cc(OC)c(OC)c(OC)c1)(c1ccccc1)N(C)C (stereo not given) | 12.4% [at 42.5 µM] | – |
| O=C(O)C(Br)CBr (stereo not given) | 13.1% | – |
| Oc1ccc2c3c1O[C@H]1[C@@H](O)C=C[C@H]4[C@@H](C2)NCC[C@@]341 | 0.332% | – |
| Nc1cc(Cl)ccc1Cl | -1.47% | – |
| CC1=C(C(=O)Nc2ccccc2)S(=O)(=O)CCO1 | – | 10.9 µM (active) |
| CC1(C)CN=C(NN=C(/C=C/c2ccc(C(F)(F)F)cc2)/C=C/c2ccc(C(F)(F)F)cc2)NC1 | -40.5% | – |
| CN1COCN(Cc2cnc(Cl)s2)/C1=N\[N+](=O)[O-] | -9.92% | – |
| Cc1ccn2nc(S(=O)(=O)Nc3c(F)cccc3F)nc2n1 | -9.99% | – |
| C#CC(O)(C=CCl)CC (stereo not given) | 0.325% [at 42.5 µM] | – |
| CC(CC(C#N)(c1ccccc1)c1ccccc1)N(C)C (stereo not given) | -9.9% | – |
| C=CC(=O)OCC(COC(=O)C=C)(COC(=O)C=C)COC(=O)C=C | – | 6.11 µM (active) |
| CCC(C)c1cc([N+](=O)[O-])cc([N+](=O)[O-])c1OC(=O)C=C(C)C (stereo not given) | – | 24.3 µM (active) |
| Cc1cc(Cl)ccc1O[C@H](C)C(=O)O | -9.01% | – |
| CN(C)c1ccc(N=Nc2ccccc2)cc1 | – | 3.07 µM (active) |
| CCCOc1nn(C(=O)NS(=O)(=O)c2ccccc2C(=O)OC)c(=O)n1C | – | 68.3 µM (active) |
| O=C(NC(=O)c1c(F)cccc1F)Nc1ccc(Oc2ccc(C(F)(F)F)cc2Cl)cc1F | 14% | – |
| O=CCCl | 7.82% | – |
